Among the data in PubChem BioAssay (Tox21) are Potency and activity change, negative = cytotoxicity values, retold here.

Molecules are shown by their SMILES. Inconclusive results are not listed. A call without a number means that no potency is given here. Values without a mark were called inactive. Activity calls are given as the source filed them. Calls follow the shape of the dose curve; as a rule, active = well fitted cell-killing curve with a large enough effect in the repeat runs; inconclusive = weak or mixed curves, or effect the other way; inactive = flat fitted curve, though single readings scatter.

This experiment in a line: cAMP Responsive Elements (CRE) small molecule agonists, cell-based qHTS assay: qHTS cell viability counter screen (AID 2060914). Also: nearly all actives have a fitted effect of over 50% in size. To be noted: CRE-bla HEK293T viability, CellTiter-Glo luminescence, 5 h; series mostly up to 92.4 µM. Put shortly: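 Cytotoxicity counter screen multiplexed with the CRE-bla reporter assay in HEK 293T cells: 3 h compound exposure at 37 °C, followed by CellTiter-Glo luminescence measured in the same wells.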
Take `Cc1cccc(C)c1O`: the Potency entry is “inactive”.
The same measure, in the same setting: in the case of `O=C1OCCN1/N=C/c1ccc([N+](=O)[O-])o1` it was “inactive”; in that of `CCC[C@@H]1C[C@@H](C(=O)N[C@@H]([C@H]2O[C@H](SC)[C@H](O)[C@@H](O)[C@H]2O)[C@@H](C)O)N(C)C1`, “inactive”.
On the same count and under the same terms, in the case of `CSc1ccc2c(c1)C(N1CCN(C)CC1)Cc1ccccc1S2` (stereo not given) it was “inactive”.
On the same count and under the same terms, in the case of `O=C(Oc1ccccc1C(=O)O)c1ccccc1O` it was “inactive”.
`C/C=C/C=C/C(=O)O`: the Potency entry was “inactive”.
Still for that read-out and setting: in the case of `OC/C(Br)=C(\Br)CO` it was “inactive”; in that of `CC(COC(C)(C)C)OCCCO` (stereo not given), “inactive”; in that of `CO[Si](C)(OC)c1ccccc1`, “inactive”.
On the same count and under the same terms, to `OC[C@@H](O)[C@H](O)[C@@H](O)[C@@H](O)CO` belongs “inactive”; to `Cc1onc(-c2ccccc2)c1C(=O)Cl`, “inactive”.
In the case of `CCCCN1CCCC1C(=O)Nc1c(C)cc(C)cc1C` (stereo not given), the Potency result is “inactive”.
On the same count and under the same terms, to `Cc1ncc([N+](=O)[O-])n1CCO` belongs “inactive”.
Still for that read-out and setting: in the case of `O=[N+]([O-])c1cc[n+]([O-])cc1` it was “inactive”.
On the same count and under the same terms, to `O=C1c2ccccc2C(=O)C1c1nc2ccccc2c(Br)c1O` belongs “inactive”.
Turning to `[O-][n+]1ccccc1SSc1cccc[n+]1[O-]`, the activity change, negative = cytotoxicity was -16.6% [at 18.9 µM].
As for `CC(C)[N+](C)(CCOC(=O)C1c2ccccc2Oc2ccccc21)C(C)C`, the Potency result is “inactive”.
Same read-out and setting: to `CCCOC(=O)NCCCN(C)C` belongs “inactive”.
Same read-out and setting: in the case of `CO[Si](CCCNCCNCCN)(OC)OC` it was “inactive”; in that of `CC(C)(c1cc(Br)c(OCC(Br)CBr)c(Br)c1)c1cc(Br)c(OCC(Br)CBr)c(Br)c1` (stereo not given), “inactive”; in that of `CCCCCCCCCCCCI`, “inactive”.
Take `CC/C=C\C/C=C\C/C=C\CCCCCCCC(=O)OCC`: the Potency entry is “inactive”.
Still for that read-out and setting: in the case of `c1ccc2sc(SSN3CCOCC3)nc2c1` it was “inactive”; in that of `CC(C)CCCCCOC(=O)CCCCC(=O)OCCCCCC(C)C`, “inactive”; in that of `O=C(O)c1cccnc1`, “inactive”.
Same read-out and setting: to `Fc1ccc(C(c2ccc(F)cc2)N2CCN(C/C=C/c3ccccc3)CC2)cc1` belongs “inactive”; to `CCC(C)c1cc([N+](=O)[O-])cc([N+](=O)[O-])c1OC(=O)OC(C)C` (stereo not given), “inactive”; to `CCC(C(=O)OCCN(CC)CC)c1ccccc1` (stereo not given), “inactive”.
The same measure, in the same setting: in the case of `C=CC(C)(O)CC/C=C(/C)CCC=C(C)C` (stereo not given) it was “inactive”.
On to `C[Si]1(C)O[Si](C)(C)O[Si](C)(C)O[Si](C)(C)O[Si](C)(C)O1`, for which the Potency entry is “inactive”.
On the same count and under the same terms, in the case of `O=C(O[C@@H](C(=O)O)[C@@H](OC(=O)c1ccccc1)C(=O)O)c1ccccc1` it was “inactive”.
For `C1COCCN1`, the Potency entry is “inactive”.
On the same count and under the same terms, to `Cc1cc(CC(=O)O)c(C)n1-c1ccc(Cl)cc1` belongs “inactive”; to `CCCCOC(=O)/C=C\C(=O)OCCCC`, “inactive”.
On to `CCCCCCCCCCOc1cc2c(=O)c(C(=O)OCC)c[nH]c2cc1OCC`, for which the activity change, negative = cytotoxicity was -0.252% [at 8.39 µM].
Take `Nc1ccc(O)c(C(=O)O)c1`: the Potency entry is “inactive”.
Still for that read-out and setting: to `CN1C(C)(C)CCCC1(C)C` belongs “inactive”; to `CC1(N)CCC(C(C)(C)N)CC1` (stereo not given), “inactive”.
On the same count and under the same terms, in the case of `COc1ccccc1OC(=O)Oc1ccccc1OC` it was “inactive”.
Same read-out and setting: to `O=C(CO)[C@@H](O)[C@H](O)[C@H](O)CO` belongs “inactive”.
